From PubChem BioAssay
TDP1 cell noCPT: qHTS for Inhibitors of human tyrosyl-DNA phosphodiesterase 1 (TDP1): qHTS in cells in absence of CPT | DT40 Tdp1-/- hTDP1 cells, no CPT, ATP luminescence, 48 h | Potency, µM (doses to about 46.2 µM), for inactives: at the highest dose activity change, negative = growth inhibition, most hits filed as inhibitors | 420,000 compounds, 15% hits; note: % is set by controls: 0 for no effect and ±100 for the full control effect; nearly all actives have a fitted effect of over 55% in size
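Chicken DT40 Tdp1-/- cells complemented with human TDP1, screened without camptothecin (DMSO vehicle only), 400 cells/well. Compounds pin-transferred, cells incubated at 37 °C for at least 48 hr. Growth read as ATP-dependent luminescence (CellTiter-Glo, 30 min at RT).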
TDP1 block: qHTS Assay for Inhibitors of Tyrosyl-DNA Phosphodiesterase (TDP1). 350,000 compounds, 0.28% hits. AID 485290, 2010. Potency, µM (titrated, usually from 130 µM), for the others: at the top dose activity change, negative = inhibition, most hits filed as inhibitors. recombinant TDP1, AlphaScreen DNA substrate cleavage; note: % is set by controls: 0 for no effect and ±100 for the full control effect; nearly all actives have a fitted effect of over 40% in size
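Steps: enzyme plus compound, 15 min RT; add biotin/phosphotyrosine-FITC oligonucleotide (15 nM final), react 5 min; add donor/acceptor beads (10 ug/ml final), 10 min; read AlphaScreen. Tdp1 at 1 nM final.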
ClpP mod: qHTS Assay for Activators of ClpP; AID 651965, 2013; purified B. subtilis ClpP, FRET peptide cleavage, 20 min; ATP-dependent Clp protease proteolytic subunit (Bacillus subtilis (strain 168)), P80244; Potency, µM (highest dose often 57.5 µM), inactives show top-dose activity change, negative = active; 340,000 compounds, 1.9% hits; active = well fitted falling curve with a large enough effect; inconclusive = small, poorly fitted or top-dose-only effect; inactive = no such curve, though single readings can be large or run the other way; note: the source files actives as falling curves though it sought activators and does not explain the sign; nearly all actives have a fitted effect of over 65% in size
Target sequence (P80244 whole entry, looked up): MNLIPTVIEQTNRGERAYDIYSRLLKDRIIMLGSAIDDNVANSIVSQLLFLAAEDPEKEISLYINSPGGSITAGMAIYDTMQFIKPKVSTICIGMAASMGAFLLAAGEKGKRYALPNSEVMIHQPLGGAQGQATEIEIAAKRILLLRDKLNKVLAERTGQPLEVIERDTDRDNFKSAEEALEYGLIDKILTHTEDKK
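Purified B. subtilis ClpP, 10 microg/mL final in Tris/HCl pH8 with KCl, BSA, glycerol and Tween-20, cleaved an Abz/nitrotyrosine-quenched decapeptide. Fluorescence (ex 320, em 430) was read at 0 and 20 min at room temperature. Delta was normalized to 5.8 microM ADEP and DMSO/no-enzyme controls.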
TDP1 cell CPT: qHTS for Inhibitors of human tyrosyl-DNA phosphodiesterase 1 (TDP1): qHTS in cells in presence of CPT; chicken DT40 Tdp1-/-;hTDP1 cells + 20 nM CPT, ATP luminescence, 48 h; Potency, µM (top dose mostly 46.2 µM), for the others: at the top dose activity change, negative = growth inhibition, hits mostly inhibitors; 420,000 compounds, 12% hits; note: % is set by controls: 0 for no effect and ±100 for the full control effect; nearly all actives have a fitted effect of over 55% in size
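Chicken DT40 Tdp1-/- cells complemented with human TDP1, 400 cells/well, exposed to compounds plus 20 nM camptothecin for at least 48 h at 37 C; viability read as ATP content by CellTiter-Glo luminescence.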
Active calls of the source: *; ? = inconclusive; . = no result shown; [ ] = remark or other dose. In the library only some 17% were active in any assay of this set; here they are far more common. Unless noted, calls come from the whole dose curve; as a rule, active = well fitted curve in the direction sought with a large enough effect; inconclusive = small, poorly fitted or top-dose-only effect, or another doubt; inactive = no such curve, though single readings can be large; an effect the other way counts as inactive or inconclusive. Potency is the fitted concentration of half-maximal effect.

SMILES	TDP1 cell noCPT	TDP1 block	ClpP mod	TDP1 cell CPT
Nc1ccc(Br)c2c1C(=O)c1ccccc1C2=O	?	10%	1%	-21%
O=[N+]([O-])c1cccc(CN2CCC(Cc3ccccc3)CC2)c1	-56%	.	0%	23µM*
Cc1ccccc1NC(=O)Nc1nnc(Cc2ccc([N+](=O)[O-])cc2)s1	-10%	0%	2%	-26%
COc1cc(-c2csc(CCn3nc(C)cc3C)n2)cc(OC)c1OC	18µM*	3%	.	21µM*
Nc1c(C(=O)NCc2ccccc2)nnn1Cc1cccc(Br)c1	5.8µM*	5%	-5%	4.6µM*
CN(c1ccc(OCCOc2ccccc2Cl)cc1)S(=O)(=O)c1ccccc1	2.9µM*	-6%	-2%	?
CC(C)c1nn2c(=O)cc(COC(=O)c3ccccc3NC(=O)C3CCCCC3)nc2s1	?	1%	-25%	?
O=C(CSc1nc2c(c(=O)[nH]1)CN(Cc1ccc(F)cc1)CC2)Nc1ccc(F)cc1	16µM*	0%	-1%	21µM*
Cc1ccc(NS(=O)(=O)c2ccc3c(c2)NC(=O)CO3)cc1Cl	?	5%	1%	18µM*
COc1ccccc1C(=O)NCCC(=O)N(C)CC(=O)Nc1ccc(N2CCOCC2)cc1	-4%	.	-2%	-3%
CCOC(=O)c1c(C)oc2nc(C)nc(NC(C)c3ccccc3)c12 (centres undefined)	16µM*	6%	1%	21µM*
COc1ccc2[nH]c(=O)c(CN(CCN3CCCC3)C(=O)Nc3ccccc3Cl)cc2c1	?	2%	32µM*	?
CN1CC=C2C(C#N)=C(N)C(C#N)(C#N)C(c3ccsc3)C2C1 (centres undefined)	?	5%	?	?
COC(=O)[C@@H]1C[C@@]2(O)[C@H](O)[C@H](O)[C@H](O)C[C@H]2N1CC(c1ccccc1)c1ccccc1	1%	3%	-3%	5%
CCCOC(=O)C1=C(C)NC2=C(C(=O)CCC2)C1c1cccc(OC)c1OC (centres undefined)	1%	-4%	25µM*	-6%
CCOc1ccc(C2C(C(=O)Nc3ccc(OC)cc3)=C(C)Nc3nc(SCc4ccc(Cl)cc4)nn32)cc1 (centres undefined)	-23%	-3%	4%	-1%
COC1=C(Nc2ccc(C)cc2)C(=O)c2ccccc2C1=O	16µM*	11%	3%	?
CCN1C(=O)[C@H]2[C@H]3[C@H](O)[C@H](O)C/C(=N/OC[C@@H](O)[C@H]4O[C@H]5OC(C)(C)O[C@H]5[C@@H]4O)[C@@H]3CC[C@@H]2C1=O	.	6%[21 µM]	.	.
COc1cc(C(=O)N2CCCCC2c2cc(C(=O)Nc3ccccc3Cl)no2)cc(OC)c1C (centres undefined)	18µM*	.	-23%	?
COc1ccc(OC)c(C(=O)CSc2nc3ncccc3[nH]2)c1	?	3%	32µM*	?
O=C(Nc1ccncc1)c1cc(S(=O)(=O)N2CCOCC2)ccc1Cl	-24%	.	-1%	-11%
CCOC(=O)C1=CC[C@@H](c2ccc([N+](=O)[O-])cc2)N(S(=O)(=O)c2ccc(C)cc2)[C@H]1c1ccccc1	?	.	0%	?
CCOc1ccccc1NC1=C(Cl)C(=O)N(Cc2ccccc2)C1=O	?	6%	-2%	?
O=C(COc1cccc2ccccc12)NNC(=O)c1cnccn1	16µM*	8%	1%	?
CCOc1ccc(-c2c(C)nn3c(C)c(C(=O)NCCc4ccccc4)cnc23)cc1OCC	5.2µM*	7%	2%	?
SMILES	TDP1 cell noCPT	TDP1 block	ClpP mod	TDP1 cell CPT
CN(CCO)c1cccc2c1S(=O)(=O)N[C@@H](Cc1ccccc1)CO2	?	.	-5%	-19%
CCCCCCCCN1C(=O)[C@H](CC(=O)N2CCCC2)C[C@@]2(C(=O)OC)CCCCC=C12	18µM*	.	2%	16µM*
CCOC(=O)c1[nH]c2ccc(OC)cc2c1NC(=S)N1CCN(c2ccccc2OC)CC1	8.2µM*	2%	6%	5.2µM*
COc1ccc(-c2nc(CCNC(=O)c3cccs3)cs2)cc1	21µM*	1%	-19%	16µM*
CCOc1ccc(/C=C/C(=O)c2cc(Br)ccc(=O)c2O)cc1	3.7µM*	11%	1%	4.6µM*
CCN1C(=O)C(O)(C2COC(C)(C)CC2=O)c2ccccc21 (centres undefined)	8.2µM*	2%	0%	13µM*
Cc1ccc(NC(=O)/C=C\C(=O)N(c2ccc(C(C)C)cc2)C(C(=O)NCc2ccco2)c2ccc(F)cc2)cc1 (centres undefined)	18µM*	10%	-1%	15µM*
CCCCn1nnc(NC(=O)c2ccc(-c3cccc(Cl)c3)o2)n1	-12%	5%	32µM*	5%
C=CC(=O)Nc1ccc(N(C)c2ccnc(Nc3ccc(N4CCN(C)CC4)cc3)n2)cc1	16µM*	12%	0%	?
CC(C)(C)OC(=O)N1CCC(c2c(C(=O)NCc3ccco3)cnn2-c2ccc(F)cc2)CC1	?	0%	-4%	?
Cc1ccc(-n2c(=O)c3ccc(C(=O)NCc4ccccc4Cl)cc3n(CC(=O)Nc3cccc(F)c3)c2=O)cc1	?	-2%	-19%	?
COc1cc(NS(=O)(=O)c2ccc3c(c2)CCCN3C(C)=O)cc(OC)c1OC	9.2µM*	2%	-1%	8.2µM*
COc1ccccc1NC(=O)C1=C(C)Nc2nc(SCc3ccccc3Cl)nn2C1c1ccncc1 (centres undefined)	-4%	6%	1%	-1%
CC(C)(C)NC(=O)NC(=O)CN1CCN(C(c2ccccc2)c2ccccc2)CC1	?	5%	0%	9.2µM*
CCOc1ccccc1Nc1nc2ccccc2nc1NS(=O)(=O)c1ccc(Cl)cc1	5.2µM*	.	-8%	?
Cc1ccnc2ccc(I)cc12	-23%	.	1%	?
Cc1ccc(NC(=O)C(c2ccccc2)c2ccccc2)c(O)c1	7%	-4%	.	1%
CN(C)CCCN1c2ccccc2Sc2ccc3ccccc3c21	?	.	-2%	?
CCCN1CCC(=O)N([C@H](CSc2ccc(C)cc2)c2ccccc2)CC1	8.2µM*	4%	-12%	16µM*
Cc1cccc(NC(=O)CNC(=O)COc2cc(F)ccc2[N+](=O)[O-])c1C	?	8%	.	?
CN1CCN(NC(=O)CN2C(=O)S/C(=C\c3c(Cl)cccc3Cl)C2=O)CC1	-12%	-1%	.	6%
CC(=O)N1c2ccc(S(=O)(=O)N3CCC(C(=O)Nc4cc(C)ccn4)CC3)cc2CC1C (centres undefined)	?	0%	0%	?
C1=Cc2ccccc2/C1=C/c1ccc(/C=C2\C=Cc3ccccc32)cc1	6%	.	-1%	8%
CC(C)(CNC(=O)c1cnn(-c2nccc(-c3cc4ccccc4o3)n2)c1C1CC1)N1CCOCC1	-4%	.	.	-8%[9.04 µM]
CCCCC1=CC2=C(c3ccco3)C(=O)C(C)(OC(=O)c3ccc(OC)cc3)C(=O)C2=CN1CCCCO (centres undefined)	?	-1%[12.3 µM]	-4%	?
CCOc1ccc(NC(=O)CC2C(=O)N(c3ccc(C)cc3)C(=O)N2C2CCCCC2)cc1 (centres undefined)	?	-4%	-1%	18µM*
